# Assay results: PubChem BioAssay (EPA / NIEHS)
# Active and inactive are the calls of the source. The calls were made as follows: active = hit-call score of the fitted dose curve at least 0.9, where 1 is the maximum; inactive = score below 0.9.
# Molecular target: Heat shock factor protein 1 (Homo sapiens) (UniProt Q00613)
# Assay: ATG_HSE_CIS: Attagene CIS-FACTORIAL HepG2 Assay for human Heat Shock Transcription Factor 1 (HSE) (AID 2282953)
# Conditions: HepG2 HSE cis-reporter, Attagene RNA transcription; actives raise or lower the signal
# Procedure, shortened: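 HepG2 cells transfected with cis-promoter reporter units sensing endogenous transcription factor activity; reporter mRNA quantified 24 h post-dose by RT-PCR and capillary electrophoresis of 6-FAM-labelled products. Bidirectional fitting against DMSO.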
# Chain of Heat shock factor protein 1 (Homo sapiens) (Q00613 whole entry, looked up): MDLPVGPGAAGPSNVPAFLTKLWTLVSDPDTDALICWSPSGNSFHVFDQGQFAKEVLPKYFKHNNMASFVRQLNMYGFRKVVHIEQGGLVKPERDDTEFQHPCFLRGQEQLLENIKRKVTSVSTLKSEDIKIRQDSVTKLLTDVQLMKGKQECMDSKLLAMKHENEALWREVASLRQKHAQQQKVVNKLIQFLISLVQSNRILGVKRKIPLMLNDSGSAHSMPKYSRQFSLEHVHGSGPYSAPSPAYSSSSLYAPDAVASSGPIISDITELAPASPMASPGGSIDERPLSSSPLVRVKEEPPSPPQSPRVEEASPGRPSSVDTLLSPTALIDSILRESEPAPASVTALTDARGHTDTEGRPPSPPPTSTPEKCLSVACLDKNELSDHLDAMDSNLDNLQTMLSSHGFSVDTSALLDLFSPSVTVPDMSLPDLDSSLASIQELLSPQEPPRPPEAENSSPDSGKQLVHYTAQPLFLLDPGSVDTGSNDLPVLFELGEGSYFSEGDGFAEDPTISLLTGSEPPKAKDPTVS
Compound,outcome,AC50
C=CC(C)(C)C,inactive,
CC(C)=CCC[C@H](C)CCO,inactive,
NC(=O)OCC(COC(N)=O)c1ccccc1,inactive,
CCCCC(CC)COCC1CO1 (stereo not given),inactive,
CC=CC(=O)N(CC)c1ccccc1C,inactive,
CCOCC(=O)O,inactive,
Nc1ncn([C@@H]2O[C@H](CO)[C@@H](O)[C@H]2O)c(=O)n1,inactive,
OC1CCCC1,inactive,
Cc1ccc(C(C)c2ccc(C)c(C)c2)cc1C,,100 µM (active)
CC(C)CCCC(C)CC=O (stereo not given),inactive,
CC(=O)NS(=O)(=O)c1ccc(N)cc1,inactive,
CCCCCCCC/C=C\CCCCCCCC(=O)OCCO,inactive,
O=C1c2ccccc2C(=O)C1c1nc2ccccc2c(Br)c1O,inactive,
C[C@]12CCC(=O)C=C1CC[C@@H]1[C@@H]2C(=O)C[C@@]2(C)[C@H]1CC[C@]2(O)C(=O)CO,inactive,
CCN(CC#N)c1cccc(C)c1,inactive,
CC1(C)S[C@@H]2[C@H](NC(=O)COc3ccccc3)C(=O)N2[C@H]1C(=O)O,inactive,
COc1c2ccoc2cc2oc(=O)ccc12,inactive,
O=c1[nH]nc(-c2ccc([N+](=O)[O-])o2)o1,inactive,
C=C[Si](OC(C)=O)(OC(C)=O)OC(C)=O,inactive,
COc1cc(NC(=O)CC(C)=O)c(OC)cc1Cl,inactive,
O=C(O)CCCC[C@@H]1SC[C@@H]2NC(=O)N[C@@H]21,inactive,
CCCNC(=O)NS(=O)(=O)c1ccc(Cl)cc1,inactive,
C=C(C)C(=O)OCCOc1ccccc1,inactive,
CC(C)(C)C(=O)CCc1ccc(Cl)cc1,inactive,
[Cl][Nd]([Cl])[Cl],inactive,
